Reference: PubChem BioAssay
Active and inactive are the calls of the source.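 The calls were made as follows, unless noted: active = inhibition at or above 50% at 10 µM; inactive = inhibition below 50%.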

Key:
[1] = inhibitors of TNFa-induced NFkB p65 translocation, primary screen, imaging, HUVEC, MLSMR starter and 10KST1 sets (AID 438;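 active = inhibition above 20% together with a positive visual image hit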;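 also: compound added about 3h40 before a 20 min TNFalpha stimulation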;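 as to inhibition: signal is the nuclear over cytoplasmic p65 intensity ratio per well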); details: HUVEC TNFa-induced p65 nuclear translocation; cell count: measured here: nuclei count (cytotoxicity indicator), at 2.08 µM; inhibition: at 2 µM, stronger effect = higher value, 0% TNFa-plus-vehicle, 100% no-TNFa wells
[2] = inhibitors of mutant huntingtin aggregation, primary screen, imaging, exon1htt(103Q)mCFP cells, high-content imaging (AID 483;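 active = visual image review flags a hit and inhibition of aggregation exceeds 20%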;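 also: compound exposure lasted 3 days before fixation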;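 as to nuclei count: percent of the per-plate median nuclei count of sample wells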); details: exon1htt(103Q)mCFP cell line, aggregate imaging, at 2 µM; inhibition of aggregation: stronger effect = higher value; nuclei count: measured here: cell count, toxicity
[3] = inhibitors of E-selectin induction by TNFa, primary screen, imaging, HUVEC, immunofluorescence, MLSMR starter and 10KST1 sets (AID 487;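 active = visually confirmed hit in the image check and inhibition above 20%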;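 as to inhibition: signal is fraction of cell area covered by stained E-selectin grains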;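 as to nuclei count: 100% = median nuclei count of all wells on the same plate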); details: HUVEC TNFalpha-induced E-selectin immunofluorescence imaging, at 2 µM; inhibition: stronger effect = higher value; nuclei count: measured here: cell number, toxicity
[4] = molecular target: Voltage-gated potassium channel subunit beta-2 (Rattus norvegicus) (UniProt P62483); test: KvBeta enzyme negative modulators, primary screen, biochemical, NADPH fluorescence (AID 622;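 active = fluorescence slope higher than the sample average by over 3 SD, cut at about -0.22 in these data, passing the limit was not always enough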;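 also: slope of raw intensity against log time taken from 70 to 1610 s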); details: recombinant KvBeta, 4-cyanobenzaldehyde reduction, at 10 µM, stronger effect = higher value
Voltage-gated potassium channel subunit beta-2 (Rattus norvegicus), sequence (P62483 whole entry, looked up): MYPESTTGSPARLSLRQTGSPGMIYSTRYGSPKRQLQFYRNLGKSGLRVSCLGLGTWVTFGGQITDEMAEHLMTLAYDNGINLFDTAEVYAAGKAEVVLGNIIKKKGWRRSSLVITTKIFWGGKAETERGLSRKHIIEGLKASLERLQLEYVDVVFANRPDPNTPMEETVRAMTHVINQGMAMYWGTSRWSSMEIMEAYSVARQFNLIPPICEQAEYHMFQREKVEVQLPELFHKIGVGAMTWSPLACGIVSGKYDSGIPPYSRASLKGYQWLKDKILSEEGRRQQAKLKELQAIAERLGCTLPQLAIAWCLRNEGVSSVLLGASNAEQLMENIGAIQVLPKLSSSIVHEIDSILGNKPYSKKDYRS

[5] = molecular target: Voltage-gated potassium channel subunit beta-2 (Rattus norvegicus) (UniProt P62483); test: KvBeta positive modulators, primary screen, biochemical, NADPH fluorescence (AID 623;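 active = NADPH fluorescence slope more negative than the mean of all samples by about 3 SD, 99.7% confidence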;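 also: fluorescence intensity change per second fitted from 20 to 320 s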); details: Recombinant KvBeta, NADPH fluorescence decrease slope, 10 min; at 10 µM; stronger effect = lower value
[6] = molecular target: Alpha-2C adrenergic receptor (Homo sapiens) (UniProt P18825); test: modulators of alpha2C/GIRK thallium flux, primary screen, cell-based, HEK293 alpha2C/GIRK1/2 (AID 624;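 active = fluorescence slope after compound addition differing from the mean of all screened samples at 99.7% confidence, in either direction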;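 also: slope of fluorescence ratio to pre-addition baseline per second over 15 to 24 s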); details: thallium flux BTC fluorescence, at 10 µM, actives lie on both sides
Alpha-2C adrenergic receptor (Homo sapiens), sequence (P18825 whole entry, looked up): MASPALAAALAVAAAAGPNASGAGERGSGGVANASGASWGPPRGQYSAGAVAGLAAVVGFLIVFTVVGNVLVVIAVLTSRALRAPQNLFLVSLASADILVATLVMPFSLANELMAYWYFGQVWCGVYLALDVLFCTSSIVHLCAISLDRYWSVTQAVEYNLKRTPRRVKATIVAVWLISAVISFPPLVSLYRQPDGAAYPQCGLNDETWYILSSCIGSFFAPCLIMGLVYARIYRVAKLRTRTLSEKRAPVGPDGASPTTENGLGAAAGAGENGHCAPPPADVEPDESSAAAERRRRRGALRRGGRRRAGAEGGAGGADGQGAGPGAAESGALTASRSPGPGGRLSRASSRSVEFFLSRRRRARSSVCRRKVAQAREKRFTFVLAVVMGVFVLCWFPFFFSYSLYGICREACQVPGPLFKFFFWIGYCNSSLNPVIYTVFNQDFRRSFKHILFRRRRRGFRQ

[7] = inhibitors of Sendai virus-induced IRF3 signaling, primary screen, TLR/RLR signaling modifier project, cell-based, Sendai virus stimulus, luciferase, 10K MLSCN set (AID 602276); details: HEK293 RL24 IRF3 luciferase reporter, at 10 µM, stronger effect = higher value;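 also: firefly luciferase from ISG56 promoter only with Renilla not read in this screen; 0% = Sendai virus plus DMSO and 100% = medium plus DMSO without virus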
[8] = inhibitors of poly I:C-induced TLR3 signaling, primary screen, cell-based, poly I:C stimulus, luciferase, 10K MLSCN set (AID 602277;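 active = inhibition of the reporter signal at or above 50%; inactive = inhibition below 50%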); details: HEK293-TLR3 RL24 IRF3 luciferase reporter, at 10 µM, stronger effect = higher value

Structure (SMILES) | cell count [1] | inhibition [1] | inhibition of aggregation [2] | nuclei count [2] [%] | inhibition [3] | nuclei count [3] [%] | fluorescence slope [4] | NADPH fluorescence slope [5] | slope [6] | inhibition [7] | inhibition [8]
Nc1ccc(-n2c(N)c(C(=O)NCc3ccc4c(c3)OCO4)c3nc4ccccc4nc32)cc1 | 334 | -17.4% (inactive) | 16.7% (inactive) | 93.9 | -16.4% (inactive) | 117 | -0.476 (inactive) | -3e-05 (inactive) | 0.00435 (inactive) | 20.1% (inactive) | 3.26% (inactive)
Cc1nnc(SCCn2c(N3CCC(Cc4ccccc4)CC3)nc3c2c(=O)[nH]c(=O)n3C)s1 | 432 | -1.1% (inactive) | -91.9% (inactive) | 79.6 | -2.5% (inactive) | 104 | -0.54 (inactive) | 3.5e-06 (inactive) | 0.00468 (inactive) | 1.88% (inactive) | 20.9% (inactive)
COc1ccc(OC)c(S(=O)(=O)Nc2ccc(O)c3ccccc23)c1 | 382 | -10.1% (inactive) | -0.8% (inactive) | 93 | -13.9% (inactive) | 114 | -0.416 (inactive) | -6.5e-05 (inactive) | 0.00306 (inactive) | 14.9% (inactive) | 53.2% (active)
CC(=O)Nc1ccc(NS(=O)(=O)c2ccc(Cl)c(C(=O)O)c2)cc1 | 688 | -3.9% (inactive) | 11.4% (inactive) | 124 | -37.3% (inactive) | 128 | -0.42 (inactive) | -3.1e-05 (inactive) | 0.00403 (inactive) | -2.13% (inactive) | 20.4% (inactive)
COc1ccc(-c2cc(N3CCCC3)n3ncnc3n2)cc1 | 640 | 11.9% (inactive) | 7.3% (inactive) | 118 | -3.2% (inactive) | 102 | -0.473 (inactive) | -2.2e-05 (inactive) | 0.00575 (inactive) | -11.3% (inactive) | -11.7% (inactive)
CCc1ccc(C2CC(c3cccc(OC)c3)n3nc(N)nc3N2)cc1 (stereo not drawn) | 528 | 7.5% (inactive) | 3.7% (inactive) | 111 | -40.1% (inactive) | 104 | -0.599 (inactive) | -4e-05 (inactive) | 0.00641 (inactive) | 11.5% (inactive) | 25.7% (inactive)
Cc1cc2c(c(=O)n1C)C(Cc1ccccc1)C(C#N)=C(N)O2 (stereo not drawn) | 620 | -20.7% (inactive) | 24.9% (inactive) | 99.1 | -61.8% (inactive) | 117 | -0.322 (inactive) | -3.8e-05 (inactive) | 0.00445 (inactive) | 9.72% (inactive) | 14.5% (inactive)
CCOC(=O)c1cc(-c2nnc(-c3ccc(Oc4ccccc4)cc3)o2)c(C)nc1C | 761 | -3.9% (inactive) | 17.5% (inactive) | 102 | -20.7% (inactive) | 110 | -0.499 (inactive) | -2.6e-05 (inactive) | 0.0114 (active) | 7.09% (inactive) | 12.2% (inactive)
CNC(=O)NCCN1CCCC1=O | 505 | 4.5% (inactive) | -26.4% (inactive) | 111 | -83.1% (inactive) | 123 | -0.335 (inactive) | -3.4e-05 (inactive) | 0.00479 (inactive) | 9.55% (inactive) | 11.8% (inactive)
CCC1(CC)C(=O)N(C)C(=O)NC1=NCc1ccccc1 | 512 | -4.7% (inactive) | -9.9% (inactive) | 107 | 24.4% (inactive) | 96.9 | -0.334 (inactive) | 2e-05 (inactive) | 0.0048 (inactive) | 18.2% (inactive) | 12.1% (inactive)
CC(NS(=O)(=O)c1ccc(OCC(=O)N2CCOCC2)c(Cl)c1)c1ccccc1 (stereo not drawn) | 338 | -6.5% (inactive) | 0.2% (inactive) | 104 | -51.1% (inactive) | 76.7 | -0.409 (inactive) | -3.1e-05 (inactive) | 0.00508 (inactive) | 18.7% (inactive) | 12.4% (inactive)
COc1ccc(S(=O)(=O)Cc2ccc(C(=O)N3CCN(c4ccccc4)CC3)o2)cc1 | 524 | -8.3% (inactive) | 5.7% (inactive) | 70.9 | -89.5% (inactive) | 133 | -0.44 (inactive) | -4.3e-05 (inactive) | 0.00594 (inactive) | -7.36% (inactive) | 26.1% (inactive)
CCOC(=O)CSc1nc2ccccc2n1CC(=O)N1CCN(c2ccccc2)CC1 | 436 | 14.9% (inactive) | 7.6% (inactive) | 98 | 50.8% (inactive) | 99.5 | -0.569 (inactive) | 2.2e-05 (inactive) | 0.00504 (inactive) | -4.03% (inactive) | 1.41% (inactive)
COCCOC(=O)C1=C(C)OC(N)=C(C#N)C1c1ccc2c(c1)OCO2 (stereo not drawn) | 468 | -0.5% (inactive) | 12.6% (inactive) | 104 | -87.8% (inactive) | 110 | -0.44 (inactive) | -3.9e-05 (inactive) | 0.00523 (inactive) | 5.43% (inactive) | 23.2% (inactive)
CCc1nnc(NC(=O)CCC(=O)Nc2ccccc2)s1 | 554 | 7.2% (inactive) | -10.2% (inactive) | 97.2 | 33.2% (inactive) | 93.4 | -0.384 (inactive) | -6.1e-05 (inactive) | 0.00537 (inactive) | 9.85% (inactive) | 2.44% (inactive)
Cc1cccc(NC(=O)c2cc3ccccc3o2)c1 | 549 | -23% (inactive) | 10.7% (inactive) | 103 | 15.3% (inactive) | 157 | -0.506 (inactive) | 1.8e-05 (inactive) | 0.00578 (inactive) | -17.2% (inactive) | -74.5% (inactive)
Cc1n[nH]c(C)c1N1C(=O)c2cccc3cc(Br)cc(c23)C1=O | 476 | 5.9% (inactive) | -9.9% (inactive) | 103 | -36.7% (inactive) | 123 | -0.375 (inactive) | -7.7e-05 (inactive) | 0.00408 (inactive) | 1.78% (inactive) | 27.1% (inactive)
Cn1c(=O)[nH]c(=O)c2c1nc(N1CCc3ccccc3C1)n2CCSc1nc2ccccc2s1 | 404 | 4.7% (inactive) | 4.4% (inactive) | 105 | -34.8% (inactive) | 118 | -0.502 (inactive) | -4.2e-05 (inactive) | 0.00385 (inactive) | 19.3% (inactive) | 23% (inactive)
CC(C)(C)c1nc(CN2CCOCC2)ccc1O | 580 | -17% (inactive) | 21.1% (inactive) | 104 | -58.3% (inactive) | 109 | -0.401 (inactive) | -4.4e-05 (inactive) | 0.0093 (inactive) | 10.4% (inactive) | 29.3% (inactive)
O=c1oc2c3c4c(cc2cc1-c1nc2ccccc2[nH]1)CCCN4CCC3 | 451 | 5.9% (inactive) | 94.7% [may fluoresce] (active) | 112 | -25.7% (inactive) | 121 | -0.308 (inactive) | 1.6e-05 (inactive) | 0.00239 (inactive) | -24.1% (inactive) | -107% (inactive)
COC(=O)Cn1c(CCS(=O)(=O)c2ccc(C)cc2)nc2ccccc21 | 503 | -41.8% (inactive) | 6.7% (inactive) | 57.3 | -69.5% (inactive) | 105 | -0.498 (inactive) | -2.9e-05 (inactive) | 0.00565 (inactive) | 17.1% (inactive) | 28.4% (inactive)
COc1ccc(OCC(=O)Nc2ccc(N3CCOCC3)c(Cl)c2)cc1 | 651 | 7.5% (inactive) | -18.9% (inactive) | 101 | -144% (inactive) | 109 | -0.488 (inactive) | -1.5e-05 (inactive) | 0.00692 (inactive) | 10.5% (inactive) | 5.62% (inactive)
Cc1ccc2c(c1)sc1ncc(NC(=O)c3ccccc3)c(=O)n12 | 324 | 2.1% (inactive) | -14.3% (inactive) | 100 | -27.5% (inactive) | 110 | -0.58 (inactive) | 6.2e-06 (inactive) | 0.0047 (inactive) | -16.1% (inactive) | -38.4% (inactive)
CCOC(=O)N1CCN(c2nc(-c3ccc(Cl)cc3)cs2)CC1 | 256 | 7.4% (inactive) | 7.8% (inactive) | 80.8 | -94.3% (inactive) | 113 | -0.35 (inactive) | -3.8e-05 (inactive) | 0.00625 (inactive) | -3.5% (inactive) | -38.7% (inactive)
Cc1ccc(OCc2nnc(SCC(=O)Nc3ccc4c(c3)OCO4)n2C)cc1 | 325 | -6.5% (inactive) | 7.6% (inactive) | 77.3 | -59.2% (inactive) | 103 | -0.409 (inactive) | -5.7e-05 (inactive) | 0.00504 (inactive) | 17.9% (inactive) | 12.7% (inactive)
CCOC(=O)CSC1=C(C#N)C(c2ccc(Cl)cc2)C(C(=O)OC)C(=O)N1 (stereo not drawn) | 495 | 4.4% (inactive) | -24.6% (inactive) | 40.5 | -80% (inactive) | 95.7 | -0.394 (inactive) | -5.6e-05 (inactive) | 0.00371 (inactive) | 7.95% (inactive) | 25.3% (inactive)
CC(CCc1ccccc1)NC(=O)c1ccc(Br)o1 (stereo not drawn) | 570 | -7.8% (inactive) | 2.5% (inactive) | 83.4 | -78.2% (inactive) | 95.1 | -0.449 (inactive) | -3.4e-05 (inactive) | 0.00563 (inactive) | 7.34% (inactive) | 9.03% (inactive)
O=S(=O)(Cc1ccccc1)N1CCN(Cc2ccccc2)CC1 | 386 | 4.8% (inactive) | 12.7% (inactive) | 103 | -74.1% (inactive) | 117 | -0.46 (inactive) | 4.9e-05 (inactive) | 0.00741 (inactive) | -12% (inactive) | -7.67% (inactive)
